Cy5 interf NS3h = enhances or quenches Cy5 fluorescence in NS3h assay | 16,000 tested, 6% active | Cy5-dT15 DNA with NS3h, fluorescence interference; actives lie on both sides; signal over control mean, under 1 quenches | fluorescence interference ratio at 100 µM;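 active means compound fluorescence over control fluorescence at most 0.8, a quencher, or at least a set upper limit, an enhancer; inactive means ratio between 0.8 and the set upper limit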
NS3h inh CB = blocks HCV NS3 helicase binding to DNA. NS3h Cy5-dT15 DNA binding, fluorescence polarization. inhibition, % at 100 µM. 16,000 tested, 1.6% active. AID 687043;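 active means inhibition above the average over every tested compound plus 3 SD, cut at about 40% in these data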
The depositor's hits bear a star. Shown are actives, neighbours in structure and some others; about 7.6% of the full set was active somewhere.

SMILES	Cy5 interf NS3h	NS3h inh CB
O=[N+]([O-])c1ccc(Cl)cc1NCCOc1ccc(F)cc1	0.688*	21.3
Cc1ccc2oc(-c3cc(NC(=O)c4ccc5c(c4)OCCO5)ccc3O)nc2c1	1.05	5.3
Cc1ccc(NC(=O)/C(=C/c2ccccc2)c2ccccc2)cc1C	0.654*	14.2
Cc1ccc(NC2CC(=O)N(c3ccccc3)C2=O)cc1 (stereo not given)	1.06	11.8
Cc1cccc(N2C(=O)c3ccc(C(=O)O)cc3C2=O)c1	1.06	2.1
CCCN1C(=O)c2ccccc2NC1c1cccc(F)c1 (stereo not given)	0.973	4.1
O=C(CSc1nc2ccc([N+](=O)[O-])cc2[nH]1)Nc1ccc2c(c1)OCO2	0.605*	12.4
O=C(NC(=C(Cl)Cl)S(=O)(=O)c1ccc(Cl)cc1)c1ccccc1	0.788*	1.7
CCOC(=O)CC(NC(C)=O)c1ccc([N+](=O)[O-])cc1 (stereo not given)	1.04	-0.6
COC(=O)c1c(C)oc2cc3c(C(=O)OC)c(C)oc3cc12	1.05	0.3
CC(=O)c1ccc(S(=O)(=O)NCc2cccnc2)cc1	0.963	7.9
O=C1N=c2ccc([N+](=O)[O-])cc2=C1c1sc(=S)n(Cc2ccco2)c1O	1.12	8.7
N#CC(C#N)=C1C(=O)Nc2ccc(Br)cc21	0.869	25.2
Cc1ccc2nsnc2c1NC(=O)c1cccc(Br)c1	1.03	14.7
O=C1C=CC(=NS(=O)(=O)c2ccc(Cl)cc2)C=C1	0.962	19.3
Cc1ccc(/C=C2\SC(=Nc3ccc(O)cc3)NC2=O)cc1	1.01	4.6
O=C(COc1cccc([N+](=O)[O-])c1)Nc1cccc(-c2nc3ccccc3[nH]2)c1	0.956	-10.7
COC(=O)c1ccc(COc2ccc(-c3ccccc3)cc2)o1	0.96	12.0
COc1ccc(Cl)cc1N(CC(=O)NCC(C)C)S(=O)(=O)c1ccc(C)c([N+](=O)[O-])c1	0.708*	18.6
Cc1ccccc1COc1ccc2oc(C)c(C(=O)O)c2c1	0.94	5.0
O=C1c2ccccc2C(=O)N1/N=C\c1c(O)ccc2ccccc12	0.623*	8.7
O=C(Nc1nccs1)c1cccc(N2C(=O)c3ccccc3C2=O)c1	1.22*	-40.8
CS(=O)(=O)N1CCN(Cc2ccncc2)CC1	0.681*	-11.8
O=C(Nc1ccc(Cl)c(Cl)c1)c1nn2c(c1Br)NC(c1cccs1)CC2C(F)(F)F (stereo not given)	1.01	11.7
COc1cc(/C=C2/C(C)=C(C#N)c3nc(N)c(C#N)c(C)c32)c([N+](=O)[O-])cc1OC	0.967	46.9*
SMILES	Cy5 interf NS3h	NS3h inh CB
O=C(O)CCCC(=O)OCc1ccco1	0.996	48.0*
O=C(NCCCN1CCOCC1)C(=O)NCc1ccco1	1.14	7.3
CS(=O)(=O)N1CCN(Cc2ccc(Cl)cc2)CC1	1.06	-14.1
CS(=O)(=O)N(CC(=O)Nc1ccc(Br)cc1)c1ccc(Cl)cc1	0.971	-1.8
O=C(NC(NC(=S)Nc1cccc2ccccc12)C(Cl)(Cl)Cl)c1ccccc1 (stereo not given)	0.901	8.1
COc1cc(OC)c(OC)cc1CN1CCN(S(C)(=O)=O)CC1	1.01	-15.6
NC1=NC(=O)/C(=C/c2cccc(Oc3ccccc3)c2)S1	0.974	-0.6
O=C1NC(=O)N(c2ccccc2)C(=O)/C1=C\c1ccc(-c2ccc([N+](=O)[O-])cc2Cl)o1	0.817	-3.4
COC(=O)CN(c1ccc(Cl)cc1)S(C)(=O)=O	1.02	0.3
CSc1ccc(CN2CCN(S(C)(=O)=O)CC2)cc1	1	0.3
Cc1cccc(C)c1NC(=O)CO/N=C(/N)c1nonc1N	0.707*	15.0
O=C(Nc1nc(-c2ccccc2)c(-c2ccccc2)s1)c1ccc(S(=O)(=O)N2CCCC2)cc1	0.977	10.0
O=C1/C(=C/c2ccccc2OCc2ccc([N+](=O)[O-])cc2)SC(=S)N1Cc1ccccc1	1.07	10.9
CCOP(=O)(OCC)C(Nc1ccccc1)c1cccc([N+](=O)[O-])c1 (stereo not given)	0.922	-7.0
CCOC(=O)c1c(-c2ccc(C)cc2)csc1NC(=O)C(C)(C)C	0.689*	18.6
CCOCCCNc1c2c(c(C#N)c3nc4ccccc4n13)CCC2	1.06	1.4
COc1ccc(CCNc2cc(N3CCN(CCO)CC3)ccc2[N+](=O)[O-])cc1OC	1.03	0.4
O=C(Nc1ccc(Br)cn1)c1cc2n(n1)C(C(F)(F)F)CC(c1ccccc1)N2 (stereo not given)	0.696*	23.5
CCN(CC)C(=O)Nc1ccc(Cl)cc1	1.11	-2.7
COc1cc(/C=C2/SC(=S)NC2=O)ccc1OC(=O)c1cccc(Br)c1	0.757*	16.1
CC(C)(C)CC(C)(C)NC(=O)c1ccc2nccnc2c1	0.609*	4.0
Cc1cc(/C=c2\sc3nc4ccccc4n3c2=O)c(C)n1C	1.03	2.5
CCCCC/C(C)=C(\C#N)C(=O)OCC	0.915	3.6
Cc1cc(OCC(O)CN2CCCC2)cc(C)c1Cl (stereo not given)	1.11	0.4
COc1ccc(CNC(=O)c2cnn3c2NC(c2ccco2)CC3C(F)(F)F)cc1 (stereo not given)	0.749*	14.0
SMILES	Cy5 interf NS3h	NS3h inh CB
CN1C(=O)C(=Cc2ccc(OCc3cccc(C(=O)O)c3)cc2)C(=O)N(C)C1=O	1.04	5.7
COc1cc(-c2cc(C(F)(F)F)n3ncc(C(=O)NCc4cccnc4)c3n2)cc(OC)c1OC	1.05	-0.7
CC(=O)c1ccc(N2CCC(C)CC2)c(F)c1	1.04	9.9
CC(=O)N/C(=C\c1cccc([N+](=O)[O-])c1)C(=O)NC(C)C	1	5.7
CSc1ccc(S(=O)(=O)N(CC(=O)Nc2cccc(C)c2)c2ccc(C)cc2)cc1	0.7*	22.2
COc1ccc(NC(=O)CSc2ccccn2)cc1	0.998	-13.7
CCN1C(=O)/C(=C/C2CC=CCC2)SC1=S (stereo not given)	0.935	13.3
O=C1C(=O)N(c2ccccc2Br)C(=O)N1c1cccc(Cl)c1	0.7*	18.6
COC(=O)c1cc(NC(=O)c2ccc(-c3ccc(Cl)cc3)o2)cc(C(=O)OC)c1	1	5.5
C=CCN1C(=O)/C(=C\c2ccc(-c3ccccc3)o2)SC1=S	0.978	15.6
O=C1/C(=C/c2ccccc2OCc2ccc([N+](=O)[O-])cc2)SC(=S)N1c1ccccc1	0.749*	12.4
COc1ccc(NC(=S)NC(=NS(=O)(=O)c2ccccc2)c2ccccc2)cc1	0.996	0.3
CCCc1noc(-c2ccc(C(C)(C)C)cc2)n1	0.714*	6.8
CCn1nnnc1-c1ccc(OC)c(S(=O)(=O)Nc2ccc(F)cc2)c1	0.942	4.1
COc1ccc(C2CC(C(F)(F)F)n3ncc(C(=O)Nc4cccc(C(C)O)c4)c3N2)cc1OC (stereo not given)	0.699*	7.7
O=C1c2ccccc2C(=O)N1CCc1nc2ccccc2c(=O)n1-c1nccs1	0.59*	16.1
CC(=O)Oc1ccc(N2C(=O)c3ccc(C(=O)c4cccc([N+](=O)[O-])c4)cc3C2=O)cc1	1.01	5.1
COc1cc(C=C2C(=O)NC(=S)NC2=O)cc(Br)c1O	1	30.6

Screening data deposited in PubChem by Milwaukee Institute for Drug Discovery.
